Our source for the activity change, negative = inhibition, Potency and activity, negative = inhibition values is PubChem BioAssay (NCATS).

Experiment [1] in a line: AP1 Signaling Pathway (AID 357). Also: % is scaled to controls: 0 for no effect and ±100 for the full control effect. Particulars: ME-180 AP-1-bla reporter, EGF-induced, beta-lactamase ratio, 5 h. The method, boiled down: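 Cells are seeded overnight, exposed to compound titrations and an EC50 level of EGF for 5 hours at 37 °C, then loaded with CCF4 dye for 2.5 hours. Beta-lactamase activity under the AP-1 element is read as a blue/green ratio.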
Experiment [2] deals with Cytochrome P450 1A2 (Homo sapiens) (UniProt P05177). The experiment can be described thus: p450-cyp1a2 (AID 410; calls by dose curve; also: potency is read from the fitted curve at half-maximal effect;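 as to activity change, negative = inhibition: -100% = full effect of reference inhibitor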). Particulars: recombinant CYP1A2, luciferin-ME demethylation, luminescence; series mostly up to 11.4 µM. The procedure, abridged: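 Read-out is luminescence from luciferin produced by CYP1A2 demethylation of Luciferin-ME (100uM, at Km). Detection reagent stopped the 60 min NADPH-dependent reaction; signals were normalized to 57 uM furafylline.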
Cytochrome P450 1A2 (Homo sapiens), sequence (P05177 whole entry, looked up): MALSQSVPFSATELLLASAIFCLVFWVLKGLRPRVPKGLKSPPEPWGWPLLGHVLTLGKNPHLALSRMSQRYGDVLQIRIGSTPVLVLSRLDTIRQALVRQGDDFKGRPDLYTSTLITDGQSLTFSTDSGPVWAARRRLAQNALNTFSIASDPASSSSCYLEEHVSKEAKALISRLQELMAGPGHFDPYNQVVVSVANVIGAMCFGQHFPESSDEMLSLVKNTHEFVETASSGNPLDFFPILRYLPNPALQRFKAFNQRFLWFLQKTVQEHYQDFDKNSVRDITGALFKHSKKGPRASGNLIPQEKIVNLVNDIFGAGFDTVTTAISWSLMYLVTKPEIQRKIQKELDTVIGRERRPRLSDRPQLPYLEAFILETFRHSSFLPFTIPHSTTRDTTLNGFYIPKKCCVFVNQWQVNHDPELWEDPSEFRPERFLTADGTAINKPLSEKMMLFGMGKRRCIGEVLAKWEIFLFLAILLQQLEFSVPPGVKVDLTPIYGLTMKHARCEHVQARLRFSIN

Experiment [3] is described as follows: NFAT Signaling Pathway (AID 444).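 Also: carbachol stimulus at about its EC50 of 1 µM final; % is scaled to controls: 0 for no effect and ±100 for the full control effect.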 Particulars: Jurkat NFAT-bla M1, carbachol, beta-lactamase ratio, 5 h. The procedure, abridged: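 Jurkat cells carrying an NFAT-driven β-lactamase reporter and co-transfected muscarinic M1 receptor were treated with compound plus carbachol (1 uM final, an EC50 level) for 5 h at 37 °C. CCF4 loading followed for 1 h at RT; 460/530 nm ratio gave %activity.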

Experiment [4] can be described thus: Stat Signaling Pathway (AID 446).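 Also: ME-180 cervical cancer cells given 40 pM IL-6 alongside compound; SIE-controlled beta-lactamase reporter measured as 460/530 nm FRET emission ratio; % is scaled to controls: 0 for no effect and ±100 for the full control effect.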 Particulars: ME-180 SIE beta-lactamase reporter, IL-6 stimulated, 5 h. The method, boiled down: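 Emission at 460 and 530 nm (excitation 405 nm) reports SIE-controlled beta-lactamase in ME-180 cells. Cells received compound with 40 pM IL-6 for 5 hrs at 37 C; data scaled between 300 pM IL-6 and 125 nM JAK-inhibitor controls.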

The target in experiment [5] is Glucocorticoid receptor (Homo sapiens) (UniProt P04150). In words: GR-GFP Redistribution (AID 450;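 active = compounds whose dose series gives a full or clear partial fitted curve of increased nuclear translocation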; also: potency is read from the fitted curve at half-maximal effect). To be noted: U2OS GR-GFP nuclear translocation, laser cytometry, 2 h.
Glucocorticoid receptor (Homo sapiens), sequence (P04150 whole entry, looked up): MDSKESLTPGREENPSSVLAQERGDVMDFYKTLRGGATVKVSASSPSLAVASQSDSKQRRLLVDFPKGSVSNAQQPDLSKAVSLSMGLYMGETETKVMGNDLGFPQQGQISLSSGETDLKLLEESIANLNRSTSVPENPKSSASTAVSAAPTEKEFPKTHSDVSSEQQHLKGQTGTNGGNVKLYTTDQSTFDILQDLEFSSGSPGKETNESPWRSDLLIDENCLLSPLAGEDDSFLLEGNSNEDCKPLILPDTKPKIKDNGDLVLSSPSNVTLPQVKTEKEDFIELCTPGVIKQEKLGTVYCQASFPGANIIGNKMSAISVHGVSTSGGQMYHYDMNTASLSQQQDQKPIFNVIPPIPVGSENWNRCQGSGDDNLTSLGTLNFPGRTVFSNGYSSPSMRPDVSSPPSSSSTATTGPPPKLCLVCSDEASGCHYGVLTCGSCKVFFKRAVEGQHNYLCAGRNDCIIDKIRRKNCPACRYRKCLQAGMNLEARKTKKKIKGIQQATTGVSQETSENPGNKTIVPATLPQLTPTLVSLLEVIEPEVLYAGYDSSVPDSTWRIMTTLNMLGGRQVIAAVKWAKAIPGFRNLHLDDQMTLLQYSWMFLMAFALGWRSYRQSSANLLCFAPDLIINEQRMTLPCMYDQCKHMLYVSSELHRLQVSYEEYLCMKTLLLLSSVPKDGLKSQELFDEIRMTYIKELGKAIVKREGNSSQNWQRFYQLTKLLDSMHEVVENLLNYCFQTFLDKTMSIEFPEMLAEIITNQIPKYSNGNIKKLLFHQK
Experiment [6] shares this target. In words: GR-EFC Redistribution (AID 451; calls by dose curve; also: potency is read from the fitted curve at half-maximal effect). To be noted: CHO-K1 GR-EFC translocation, beta-gal luminescence, 2 h. The method, boiled down:
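CHO-K1 cells stably expressing nuclear-localized β-gal enzyme acceptor and GR fused C-terminally to the enzyme donor fragment; ligand-driven nuclear translocation restores β-gal by complementation. Compounds titrated up to 46 uM final, 2 h at 37 °C; luminescence read.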

The target of experiment [7] is Mitogen-activated protein kinase 10 (Mus musculus) (UniProt Q61831). In words: JNK3 AlphaScreen Assay (AID 530).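 Also: kinase came from lysate of stimulated human HepG2 cells; % is scaled to controls: 0 for no effect and ±100 for the full control effect.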 Particulars: JNK3 lysate, c-Jun phosphorylation; series mostly up to 11.4 µM. The method, boiled down: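 Biotinylated GST-cJun(1-79) served as substrate for JNK3 in HepG2 lysates stimulated with IL-1beta and TNF-alpha. ATP was 10 uM final, pH 7.6. Ser73 phosphorylation was quantified by AlphaScreen (680 nm excitation).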

The target of experiment [8] is 3',5'-cyclic-AMP phosphodiesterase 4B (Homo sapiens) (UniProt Q07343). In words: qHTS Assay for Inhibitors of PDE-IV (AID 607; active = well fitted activation curve with a large enough effect in the main read-out, with a control signal flat, not every such curve was filed as active; also: % of control where 0% means no effect). Particulars: HEK293 ACTOne CNG channel cells, membrane potential fluorescence; series mostly up to 22.9 µM. The procedure, abridged:
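The readout is membrane depolarisation from a cAMP-sensing CNG channel, detected with a potential dye at ex 535/em 590. Cells were HEK293-derived (endogenous PDE-IV) at 1000 cells/well, titrated up to 22.9 uM final.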

For experiment [9], the target named is Lysosomal acid glucosylceramidase (Homo sapiens) (UniProt P04062). The experiment can be described thus: Glucocerebrosidase-p2 (AID 348; in the data active = potency below about 10 µM; also: potency is read from the fitted curve at half-maximal effect). Particulars: purified GBA, blue fluorogenic substrate, 40 min. The method, boiled down:
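Normal human glucocerebrosidase (0.2 nM) with blue fluorogenic substrate (80 uM final) in citrate/phosphate pH 5.9 with 10mM sodium taurocholate, 0.01% tween-20; 40 min RT, NaOH/glycine stop; fluorescence Ex 365/Em 440; AC50 from a titration from 0.6 nM upwards.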

Experiment [10] in a line: qHTS Assay for Identification of Small Molecule Agonists for Hypoxia Response Element Signaling Pathway (AID 914; active = well fitted activation curve with a large enough effect in the signal ratio, with a control signal flat, not every such curve was filed as active; the % refers to the signal ratio; also: potency is read from the fitted curve at half-maximal effect). To be noted: ME-180 (cervical carcinoma) HRE-bla reporter, beta-lactamase ratio, CoCl2, 17 h; activation: active compounds read high. The method, boiled down: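 HRE-bla ME-180 assay for agonist-like enhancement of an EC50 CoCl2 stimulus: 17 h at 37 degrees Celsius, CCF4 for 2.5 h, ratiometric 460/530 nm signal converted to %Activity and fitted to AC50.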

Experiment [11] in a line: qHTS profiling for inhibitors of Plasmodium falciparum proliferation (AID 504749; active = well fitted inhibition curve with a large enough effect;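 also: 0% = DMSO vehicle and full inhibition = artemisinin control; nearly all actives have a fitted effect of over 60% in size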). To be noted: P. falciparum in erythrocytes, SYBR Green DNA, 72 h. The procedure, abridged:
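Fluorescence of SYBR Green-bound parasite DNA, read at 485/535 nm, served as the growth measure. Infected erythrocytes were cultured with compound 72 h; artemisinin (0.29 uM) and DMSO wells defined the normalization range.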

Setting [12] is: at 7.69 µM (top of the series) unless noted.
[13] abbreviates: at 28.7 µM (top of the series), parasite line A.
Setting [14] is: at 28.7 µM (top of the series), parasite line B.

Values joined by “and” are separate entries in the source; they are usually repeats but may differ in a detail not shown here. Identical values can stand only once. Unmarked numbers belong to inactive results. Records with an inconclusive call do not appear. Active and inactive are the calls of the source. Unless noted, calls follow the shape of the dose curve; as a rule, active = well fitted curve in either direction with a large enough effect (not every such curve was filed as active); inconclusive = small, poorly fitted or top-dose-only effect, or another doubt; inactive = flat fitted curve, though single readings scatter.

3',5'-cyclic-AMP phosphodiesterase 4B (Homo sapiens), sequence (Q07343 whole entry, looked up): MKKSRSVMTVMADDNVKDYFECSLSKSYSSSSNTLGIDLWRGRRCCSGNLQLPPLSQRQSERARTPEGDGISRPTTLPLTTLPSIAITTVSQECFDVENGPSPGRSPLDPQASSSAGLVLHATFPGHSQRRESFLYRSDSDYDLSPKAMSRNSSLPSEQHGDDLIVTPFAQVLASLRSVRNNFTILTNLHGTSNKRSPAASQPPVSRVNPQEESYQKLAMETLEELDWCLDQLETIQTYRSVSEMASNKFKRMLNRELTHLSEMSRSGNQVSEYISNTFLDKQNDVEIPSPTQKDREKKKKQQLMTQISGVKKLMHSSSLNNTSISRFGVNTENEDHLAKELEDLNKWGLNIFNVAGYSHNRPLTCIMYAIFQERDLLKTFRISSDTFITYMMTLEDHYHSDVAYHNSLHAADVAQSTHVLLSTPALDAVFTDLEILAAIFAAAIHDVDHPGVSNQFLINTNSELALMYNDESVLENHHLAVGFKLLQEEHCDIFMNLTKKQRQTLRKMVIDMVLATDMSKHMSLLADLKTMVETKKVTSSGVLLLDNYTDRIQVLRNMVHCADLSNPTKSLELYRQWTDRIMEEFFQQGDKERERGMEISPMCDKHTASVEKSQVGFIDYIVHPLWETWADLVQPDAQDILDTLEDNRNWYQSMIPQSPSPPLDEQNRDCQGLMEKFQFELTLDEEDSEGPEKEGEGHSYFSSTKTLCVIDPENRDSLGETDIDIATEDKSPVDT
Lysosomal acid glucosylceramidase (Homo sapiens), sequence (P04062 whole entry, looked up): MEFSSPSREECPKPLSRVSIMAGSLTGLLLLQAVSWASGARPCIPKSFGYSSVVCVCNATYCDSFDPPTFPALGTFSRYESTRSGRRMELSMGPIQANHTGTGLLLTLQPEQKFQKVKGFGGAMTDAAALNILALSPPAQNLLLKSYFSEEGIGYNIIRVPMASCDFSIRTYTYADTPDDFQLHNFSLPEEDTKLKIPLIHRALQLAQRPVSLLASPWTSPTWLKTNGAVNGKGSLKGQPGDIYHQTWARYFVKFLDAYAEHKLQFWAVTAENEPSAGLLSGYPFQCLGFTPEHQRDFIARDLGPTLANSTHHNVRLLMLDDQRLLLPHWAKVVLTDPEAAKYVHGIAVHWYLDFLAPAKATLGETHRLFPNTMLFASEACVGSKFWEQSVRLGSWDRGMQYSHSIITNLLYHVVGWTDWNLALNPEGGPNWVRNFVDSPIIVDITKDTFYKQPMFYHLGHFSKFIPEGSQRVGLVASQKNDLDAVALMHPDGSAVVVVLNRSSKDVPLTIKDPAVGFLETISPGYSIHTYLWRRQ

Turning to `O=C(C[n+]1ccc2ccccc2c1)c1ccc2ccc3ccccc3c2c1`, the values for the activity change, negative = inhibition in experiment [1] (setting [12]) and in experiment [3] (setting [12]) were 0.901% and -15.5%, respectively. Also, the Potency in experiment [2] was 2.51 µM (active); in experiment [5], greater than 46 µM; in experiment [6] it was greater than 9.22 µM. The activity, negative = inhibition in experiment [4] (setting [12]) is 0.433%. Moreover, the Potency result in experiment [7] and in experiment [8] was “inactive” in each case.

On to `N#CCCn1c(=O)c(-c2ccccc2)nc2cnc(N3CCNCC3)nc21`, for which the Potency in experiment [9] was greater than 11.4 µM; in experiment [5], greater than 9.22 µM; in [6], greater than 46 µM; in experiment [10], 3.16 µM (active). Moreover, the Potency entry in experiment [7] and in experiment [8] was “inactive” throughout.

Regarding `COc1cc(N=Nc2cccc(S(N)(=O)=O)c2)c2ccccc2c1N`, the values for the Potency in [9], in [5] and in [6] were greater than 11.4 µM, greater than 46 µM and greater than 9.22 µM, respectively. In addition, the Potency result in [7] and in [8] was “inactive” throughout.

As to `NS(=O)(=O)c1ccc(NCc2nc3ccccc3[nH]2)cc1`, the activity change, negative = inhibition is 2.25% in [1] (setting [12]), -18.8% [at 2.29 µM] in [2] and 8.2% in experiment [3] (setting [12]). Also, the activity, negative = inhibition in [4] (setting [12]) is 9.55%. For the same molecule, the values for the Potency in [5] and in experiment [6] were greater than 46 µM and greater than 9.22 µM, respectively. The Potency entry in experiment [7] and in experiment [8] was “inactive” each time.

As to `C[C@@]12CC[C@@H]3[C@H](CCC4=CC(=O)CC[C@]43C)[C@@H]1CC[C@@H]2C(=O)COS(=O)(=O)c1ccc(Br)cc1`, the results for the activity change, negative = inhibition in experiment [1] (setting [12]) and in experiment [3] (setting [12]) were -0.601% and 19%, respectively. The Potency entry in experiment [2], in experiment [7] and in experiment [8] was “inactive” in each case. In [4] (setting [12]), the activity, negative = inhibition was -0.203%. The figures for the Potency in experiment [5] and in [6] were 0.793 µM (active) and greater than 9.22 µM, respectively.

Consider `NC(=O)c1ncn([C@@H]2O[C@@H](CO)[C@@H](O)[C@H]2O)n1`, for which the activity change, negative = inhibition in experiment [1] (setting [12]) is 18.3% [at 38 µM]; in [3] (setting [12]), 17% [at 38 µM]. In addition, the Potency entry in [2], in experiment [7] and in experiment [8] was “inactive” each time. Moreover, the activity, negative = inhibition in experiment [4] (setting [12]) is -14.5% [at 38 µM]. The Potency in experiment [5] and in experiment [6] was greater than 46 µM throughout.

Turning to `COc1cc2nc(N(C)CCCNC(=O)[C@@H]3CCCO3)nc(N)c2cc1OC`, the activity change, negative = inhibition in experiment [1] (setting [12]) was 7.7% [at 17.2 µM]; in experiment [3] (setting [12]), -29.6% [at 17.2 µM]. In addition, the Potency result in experiment [2], in experiment [7] and in [8] was “inactive” in each case. Besides, the activity, negative = inhibition in [4] (setting [12]) was 2.71% [at 17.2 µM]; in experiment [11] (at 12.8 µM (top of the series), parasite line A), 3.61%; in [11] (at 12.8 µM (top of the series), parasite line B), 7.55%. In addition, the Potency in experiment [5] and in experiment [6] was greater than 20.6 µM in each case.

Consider `CSc1ccc(NC(=O)Nc2cc(C)ccn2)cc1`, for which the figures for the activity change, negative = inhibition in experiment [1] (setting [12]) and in [3] (setting [12]) were 0.23% and -18.9%, respectively. The Potency in experiment [2] was 0.501 µM (active); in experiment [5] it was greater than 46 µM; in experiment [6] it was greater than 9.22 µM. Further, the activity, negative = inhibition in experiment [4] (setting [12]) is -7.77%. Moreover, the Potency result in experiment [7] and in experiment [8] was “inactive” each time.

For `CC(=O)N1CCN(c2ccc(OC[C@@H]3CO[C@@](Cn4ccnc4)(c4ccc(Cl)cc4Cl)O3)cc2)CC1`, the activity change, negative = inhibition in experiment [1] (at 17.2 µM (top of the series)) was -18.1%; in experiment [1] (at 38 µM (top of the series)), -10.5%; in experiment [3] (at 17.2 µM (top of the series)) it was -5.42%; in experiment [3] (at 38 µM (top of the series)), -20.5%. The activity, negative = inhibition in experiment [4] (at 17.2 µM (top of the series)) was -12.7%; in experiment [4] (at 38 µM (top of the series)), -11.9%; in experiment [11] (setting [13]) it was -14.8%; in experiment [11] (setting [14]) it was -14.2%. Moreover, the Potency is > 46 µM and > 20.6 µM in experiment [5]; > 46 µM and > 20.6 µM in [6]. Besides, the Potency result in experiment [8] is “inactive”.

For `Cn1c(=O)c2[nH]c(/N=N\N3CCN(CCO)CC3)nc2n(C)c1=O`, the activity change, negative = inhibition in experiment [1] (setting [12]) was 6.96%; in experiment [2], -14.7% [at 2.29 µM]; in [3] (setting [12]) it was 7.64%. Moreover, the activity, negative = inhibition in experiment [4] (setting [12]) was 11.6%. The values for the Potency in experiment [5] and in experiment [6] were greater than 46 µM and greater than 9.22 µM, respectively. Besides, the Potency entry in experiment [7] and in [8] was “inactive” each time.

As for `Cn1c(=O)c2[nH]c(COCc3nc4c([nH]3)c(=O)n(C)c(=O)n4C)nc2n(C)c1=O`, the activity change, negative = inhibition in experiment [1] (setting [12]) was 6.66%; in [2] it was 4.5% [at 2.29 µM]; in experiment [3] (setting [12]), 5.77%. The activity, negative = inhibition in experiment [4] (setting [12]) was -2.27%. The Potency in experiment [5] is greater than 46 µM; in [6] it was greater than 9.22 µM. The Potency result in [7] and in [8] was “inactive” throughout.

As to `O=C(O)/C(=C\c1ccccc1)c1ccccc1`, the values for the activity change, negative = inhibition in [1] (setting [12]) and in [3] (setting [12]) were 3.72% and 1.44%, respectively. The Potency result in [2], in [7] and in experiment [8] was “inactive” each time. Also, the activity, negative = inhibition in experiment [4] (setting [12]) was -0.514%. Besides, the Potency in experiment [5] was greater than 46 µM; in [6] it was greater than 9.22 µM.

For `C[N+]1(C)[C@@H]2CC(OC(=O)[C@@H](CO)c3ccccc3)C[C@@H]1[C@H]1O[C@H]12` (stereo not given in full), the Potency in experiment [9] was greater than 11.4 µM. For the same molecule, the activity, negative = inhibition is 5.68% in experiment [11] (setting [13]) and -7.21% in [11] (setting [14]).

As for `O=[N+]([O-])c1ccc2c(c1)Cc1cc(N=Cc3ccc4c(c3)OCO4)ccc1-2`, the activity change, negative = inhibition is -3.82% in experiment [1] (setting [12]) and -8.54% in [3] (setting [12]). For the same molecule, the Potency is 0.794 µM (active) in experiment [2], greater than 46 µM in experiment [5] and greater than 9.22 µM in experiment [6]. The activity, negative = inhibition in experiment [4] (setting [12]) was -4.51%. Also, the Potency result in experiment [7] and in experiment [8] was “inactive” in each case.

As for `CC(C)/C(=N/[N+](C)(C)C)c1ccccc1`, the figures for the activity change, negative = inhibition in experiment [1] (setting [12]), in experiment [2] and in [3] (setting [12]) were 3.83%, -16.2% [at 2.29 µM] and -1.16%, respectively. Moreover, the activity, negative = inhibition in experiment [4] (setting [12]) was 0.141%. For the same molecule, the results for the Potency in experiment [5] and in experiment [6] were greater than 46 µM and greater than 9.22 µM, respectively. The Potency entry in experiment [7] and in experiment [8] was “inactive” throughout.
